In PubChem BioAssay (Tox21):
Results filed as inconclusive are left out. Active and inactive are the calls of the source. Calls come from the whole dose curve; as a rule, active = well fitted cell-killing curve with a large enough effect in the repeat runs; inconclusive = weak or mixed curves, or effect the other way; inactive = no such curve, though single readings can be large or run the other way.

experiment: qHTS assay to identify small molecule agonists of the vitamin D receptor (VDR) signaling pathway - cell viability counter screen (AID 743224); conditions: VDR-bla HEK293T viability, CellTiter-Glo luminescence, 16 h; series mostly up to 62.6 µM; note: nearly all actives have a fitted effect of over 50% in size
Text: U.S. Tox21 Program National Center for Advancing Translational Sciences [NCATS] NIH Chemical Genomics Center [NCGC] U.S. Environmental Protection Agency [EPA] National Institutes of Environmental Health Sciences [NIEHS] National Toxicology Program [NTP] U.S. Food and Drug Administration [FDA] Tox21 Assay Overview: The vitamin D receptor (VDR), a member of nuclear hormone receptor superfamily, plays a critical role in calcium homeostasis and bone metabolism. It is also involved in cell differentiation and growth, and thrombogenicity. […] The cytotoxicity of the Tox21 compound library against the VDR-bla cell line was tested in parallel by measuring the cell viability using CellTiter-Glo assay (Promega, Madison, WI) in the same wells.
Tox21 Assay Protocol Summary: VDR-bla cells were dispensed at 2,000 cells/6 uL/well into black wall/clear-bottom 1536-well plates using a Multidrop Combi (Thermo Fisher Scientific, Waltham, MA) dispenser. After the assay plates were incubated at a 37C and 5% CO2 for 4 h, 23 nL of compounds dissolved in DMSO, positive controls or DMSO only was transferred to the assay plate by a Pintool station (Kalypsys, San Diego, CA). The plates were incubated at 37C and 5% CO2 for 16 h. After 1 uL of LiveBLAzerTM B/G FRET substrate was added using a Bioraptr Flying Reagent Dispenser (FRD) workstation (Beckman Coulter, Indianapolis, IN, USA), the plates were incubated at room temperature for 2 h, and fluorescence intensity was measured by an Envision plate reader (PerkinElmer, Shelton, CT). For cell viability readout that measures cytotoxicity, 3 ul/well of CellTiter-Glo reagent was added into the assay plates using a FRD. After 30 min incubation at room temperature, the luminescence intensity in the plates was measured using a ViewLux (PerkinElmer) plate reader.
Potency is the fitted concentration of half-maximal effect.

| SMILES | Potency |
| --- | --- |
| CCN(CC)CCNC(=O)c1c(C)[nH]c(/C=C2\C(=O)Nc3ccc(F)cc32)c1C | 29.8 µM (active) |
| O=C(Nc1cccc(Cl)c1)OCC#CCCl | 43.6 µM (active) |
| CC(=O)N1CCN(c2ccc(OC[C@H]3CO[C@](Cn4ccnc4)(c4ccc(Cl)cc4Cl)O3)cc2)CC1 | 21.9 µM (active) |
| CC(=O)OCC(C)OC(C)=O (stereo not given) | inactive |
| Cc1[nH]cnc1C[C@H]1CCc2c(C)c3ccccc3n2C1=O | inactive |
| CCCCCCCCCCCCCCCCCC[N+](C)(C)C | 24.6 µM (active) |
| [Cl][Bi]([Cl])([c]1ccccc1)([c]1ccccc1)[c]1ccccc1 | 3.87 µM (active) |
| CCCCCCCCCCCCCCCCCC[N+](C)(C)Cc1ccccc1 | 13.9 µM (active) |
| Nc1ccc(N)c2ccccc12 | 19.5 µM (active) |
| C[C@H](CCC(=O)O)[C@H]1CC[C@H]2[C@@H]3CC[C@@H]4C[C@H](O)CC[C@]4(C)[C@H]3CC[C@]12C | 24.5 µM (active) |
| N=C1N=C(N)c2ccccc21 | inactive |
| CCc1cc(SCc2sc(-c3ccc(C(F)(F)F)cc3)nc2CN2CCN(c3ccc(OC)cc3)CC2)ccc1OCC(=O)O | 19.5 µM (active) |
| Cc1[nH]nc2c1N=C(c1ccccc1Cl)c1cc([N+](=O)[O-])ccc1N2 | 5.49 µM (active) |
| O=C1c2ccccc2Cc2ccccc21 | inactive |
| CC1=C(/C=C/C(C)=C/C=C/C(C)=C/C=O)C(C)(C)CCC1 | 15.4 µM (active) |
| O=S1(=O)CC(Cl)(Cl)C(Cl)(Cl)C1 | 2.19 µM (active) |
| Clc1ccc(C(Cn2ccnc2)OCc2ccc(Sc3ccccc3)cc2)c(Cl)c1 (stereo not given) | 33.5 µM (active) |
| CC(=O)S[C@@H]1CC2=CC(=O)CC[C@]2(C)[C@H]2CC[C@@]3(C)[C@@H](CC[C@@]34CCC(=O)O4)[C@H]12 | inactive |
| CCCCCCCC/C=C\CCCCCCCCOCCO | 25.4 µM (active) |
| Cc1c(C)c2c(c(C)c1OC(=O)CCC(=O)O)CC[C@@](C)(CCC[C@H](C)CCC[C@H](C)CCCC(C)C)O2 | inactive |

| SMILES | Potency |
| --- | --- |
| OCCCCCCCCCCCCBr | inactive |
| O=c1[nH]sc2cc(Cl)ccc12 | 29.8 µM (active) |
| O=C(Nc1cccc([N+](=O)[O-])c1)c1cc2ccccc2cc1O | 1.23 µM (active) |
| NNc1nc(-c2ccc(N)cc2)cs1 | inactive |
| CCCCCOC(=O)CCCC | inactive |
| CCCCCCCCCCCCCCCS(=O)(=O)Oc1ccccc1 | inactive |
| Cc1cccc(S(=O)(=O)O)c1C | inactive |
| O=C(Nc1ccc(Oc2ccc(Cl)cc2)c(Cl)c1)c1cc(I)cc(I)c1O | 18.8 µM (active) |
| CCOC(=O)O[C@H](C)OC(=O)c1ccc2c(c1)cc(C(=O)NC1CCN(C(C)C)CC1)n2Cc1cc(-c2ccc(Cl)s2)on1 | 14.5 µM (active) |
| CCCCCCCCCCCCCC[P+](CCCC)(CCCC)CCCC (tested in a mixture with another compound) | inactive |
| [Cl][Au]([Cl])[Cl] | 3.89 µM (active) |
| Oc1ccc2c(c1)-c1ccccc1C2 | inactive |
| O=[N+]([O-])c1cc(Cl)c(Cl)c(Cl)c1Cl | inactive |
| COC(=O)C1=C(C)NC(C)=C(C(=O)OCCc2ccc(N3CCN(C(c4ccccc4)c4ccccc4)CC3)cc2)C1c1cccc([N+](=O)[O-])c1 (stereo not given) | inactive |
| Oc1cccc(-c2c3nc(c(-c4cccc(O)c4)c4ccc([nH]4)c(-c4cccc(O)c4)c4nc(c(-c5cccc(O)c5)c5ccc2[nH]5)CC4)C=C3)c1 | 26.6 µM (active) |
| Cc1cc(O)c(C(C)(C)C)cc1Sc1cc(C(C)(C)C)c(O)cc1C | 4.36 µM (active) |
| O=C(O)c1ccc(Cl)c(Cl)c1 | inactive |
| Cn1cc(C(=O)[C@@H]2CCc3nc[nH]c3C2)c2ccccc21 | inactive |
| CCCCN1CCCC[C@H]1C(=O)Nc1c(C)cccc1C | inactive |
| O=C(Oc1cccc2cccnc12)c1ccccc1 | 3.76 µM (active) |
